Data on three compounds can be found in PubChem BioAssay.

For assay [1], the target named is Tumor necrosis factor receptor superfamily member 10B (Homo sapiens) (UniProt O14763). The assay is described as follows: viability loss of caspase-8 NB7 cells with TRAIL – with/without TRAIL, luminescence panel, confirmation (AID 651596). The conditions noted are these: NB7 neuroblastoma + caspase-8, TRAIL sensitization, NB7 Caspase-8, with TRAIL, mean of runs, at 10 µM, stronger effect = higher value.

Assay in assay [2]: as above
The conditions noted are these: NB7 neuroblastoma + caspase-8, without TRAIL, NB7 Caspase-8, without TRAIL, mean of runs, at 10 µM.

Molecules are shown by their SMILES.

Tumor necrosis factor receptor superfamily member 10B (Homo sapiens), sequence (O14763 whole entry, looked up): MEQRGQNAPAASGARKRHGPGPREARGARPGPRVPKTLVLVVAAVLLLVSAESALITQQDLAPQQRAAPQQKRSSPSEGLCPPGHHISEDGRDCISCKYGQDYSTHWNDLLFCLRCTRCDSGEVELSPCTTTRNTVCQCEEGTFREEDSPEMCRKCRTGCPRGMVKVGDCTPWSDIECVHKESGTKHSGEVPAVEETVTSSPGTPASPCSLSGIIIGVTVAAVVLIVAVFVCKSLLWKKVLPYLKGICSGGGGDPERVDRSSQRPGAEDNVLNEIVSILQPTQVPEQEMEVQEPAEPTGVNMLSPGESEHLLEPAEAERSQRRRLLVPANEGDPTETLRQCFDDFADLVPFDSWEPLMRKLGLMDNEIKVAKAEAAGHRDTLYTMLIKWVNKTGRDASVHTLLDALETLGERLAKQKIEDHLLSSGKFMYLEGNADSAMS

In the case of `C=C1CC(COc2cc(=O)oc3ccccc23)(c2ccccc2)OC1=O` (stereo unspecified), the activity in assay [1] was found to be 89.5%; in assay [2] it was 96.5%.

`CC(c1ccco1)N(C(=O)COc1ccc(Cl)cc1Cl)c1ccccn1` (stereo unspecified): the activity in assay [1] was -4.47%; in assay [2], 10.2%.

For `Cc1nc(NCC2CCCO2)nc2c1C(=O)CC(C)C2` (stereo unspecified), the activity in assay [1] came out at 33%; in assay [2], 40.6%.
